Bioassay records from PubChem BioAssay.
Luciferase inh – inhibitors of firefly (Photinus pyralis) luciferase. purified P. pyralis luciferase, luminescence, biochemical. Potency, µM (series often up to 115 µM), actives largely listed as inhibitors. 76,000 tested, 2.5% active. AID 1347043; further: nearly all actives have a fitted effect of over 65% in size
Target sequence (P08659 whole entry, looked up): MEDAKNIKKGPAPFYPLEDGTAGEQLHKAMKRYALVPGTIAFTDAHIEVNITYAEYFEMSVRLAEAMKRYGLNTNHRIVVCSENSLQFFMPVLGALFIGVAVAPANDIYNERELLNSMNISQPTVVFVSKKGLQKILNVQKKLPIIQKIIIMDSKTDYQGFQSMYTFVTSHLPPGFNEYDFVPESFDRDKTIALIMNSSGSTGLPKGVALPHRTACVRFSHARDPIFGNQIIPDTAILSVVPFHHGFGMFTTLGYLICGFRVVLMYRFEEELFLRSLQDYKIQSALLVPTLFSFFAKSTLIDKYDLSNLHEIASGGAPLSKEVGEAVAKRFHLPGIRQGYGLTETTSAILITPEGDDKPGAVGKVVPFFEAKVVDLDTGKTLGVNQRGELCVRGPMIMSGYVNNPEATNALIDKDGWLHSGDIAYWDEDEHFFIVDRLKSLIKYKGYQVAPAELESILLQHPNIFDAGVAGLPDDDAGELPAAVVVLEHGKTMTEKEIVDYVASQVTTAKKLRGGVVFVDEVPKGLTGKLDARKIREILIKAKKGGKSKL
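Luminescence read by CCD imager after adding enzyme (10nM final) to wells holding compound, titrated in qHTS. Substrates 10uM each D-luciferin and ATP; buffer 50mM Tris acetate pH 7.5, 10mM Mg acetate, Tween-20, BSA.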
NIH3T3 tox – NIH 3T3 cell cytotoxicity. Potency, µM (doses to about 96.7 µM), inactives show top-dose activity change, negative = cytotoxicity, actives largely listed as inhibitors. NIH 3T3 viability, CellTiter-Glo ATP luminescence, 48-72 h. 94,000 tested, 4.3% active; further: nearly all actives have a fitted effect of over 55% in size
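ATP-dependent luminescence (CellTiter-Glo) served as the viability signal for NIH 3T3 cells treated with compound for 48 or 72 hr at 37 °C.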
HEK293 tox – kills HEK 293 cells; HEK 293 viability, ATP luminescence (CellTiter-Glo), 48-72 h; Potency, µM (titrated, usually from 115 µM), for the others: at the top dose activity change, negative = cytotoxicity, usual class: inhibitors; 94,000 tested, 6.6% active; further: nearly all actives have a fitted effect of over 60% in size
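ATP-coupled CellTiter-Glo luminescence served as viability read-out, recorded 10 min after reagent addition at room temperature. HEK 293 cells, 250 cells/well, had been incubated with pintool-transferred compound for 48 or 72 hr at 37 degree Celsius.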
NPR1 antag – human Npr1 receptor antagonism; HEK293 hNpr1 GloSensor cGMP, ANP-stimulated luminescence; Potency, µM (doses to about 46.3 µM), for inactives: at the top dose activity change, negative = inhibition, most hits filed as inhibitors; 76,000 tested, 1.6% active; calls by dose curve; further: nearly all actives have a fitted effect of over 60% in size
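HEK293 cells stably expressing human Npr1 and cGMP GloSensor pGS-40F, loaded 2 h with 2% GloSensor reagent, given compound 30 min at room temperature. Luminescence read before and 20 min after 0.1 nM hNppA.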
* = called active by the depositor; i = inactive; u = inconclusive; x = no result shown; [ ] = another dose, or the depositor's remark. In the library only some 11% were active in any assay of this set; here they are far more common. Unless noted, the call rests on the fitted dose curve; in most records, active means well fitted curve in the direction sought with a large enough effect; inconclusive means small, poorly fitted or top-dose-only effect, or another doubt; inactive means no such curve, though single readings can be large; an effect the other way counts as inactive or inconclusive. On the % scale 0 is the no-effect control and ±100 the full control effect; potency means the concentration at half of the fitted maximal effect.

SMILES | Luciferase inh | NIH3T3 tox | HEK293 tox | NPR1 antag
COc1ccc(CN2CCOc3nc(-c4cccc(NC(C)=O)c4)ncc3C2=O)cc1 | i | u | 100µM* | -20%[70.6 µM]
COCCN(C)C(=O)c1cn2cc(-c3ccccc3Cl)n(CC3CC3)c(=O)c2n1 | i | -8% | -1% | 1%
O=C(Nc1ccccc1)C1CCN(C(=O)c2ncn3c2COC(c2ccc(F)cc2)C3)CC1 (stereo unspecified) | u | -2% | 4% | -7%
COc1cccc(C(=O)N2CCC(c3n[nH]c(=O)n3-c3ccc(C)cc3)CC2)c1 | i | 35µM* | -6% | 3%
COC1CCCN(c2cc(-c3cccnc3)nc3c(C)noc23)C1 (stereo unspecified) | i | 35µM* | u | -3%[70.6 µM]
CC1CCN(CC(=O)N2CCC(c3nc4ccccc4o3)CC2)C1=O (stereo unspecified) | i | 2% | -5% | -3%
Cc1noc(C)c1-c1cc2cc(CN(C)C)oc2c(Nc2cccnc2)n1 | i | 25µM* | 71µM* | -1%[70.6 µM]
O=C(OCc1ccccc1)N1CCOCC12CCN(Cc1c[nH]c3ccccc13)CC2 | i | 35µM* | 56µM* | -21%[70.6 µM]
O=C1Nc2ccccc2OCC12CCN(Cc1cccs1)CC2 | i | -25%[138 µM] | u | 0%[70.6 µM]
Cc1cc(-c2cc3c(ccn3C(C)C)c(C(=O)NCc3c(C)cc(C)[nH]c3=O)n2)ccn1 | i | 45µM* | 45µM* | -8%[70.6 µM]
CC(C)NC(=O)N[C@H]1CCN2C(=O)c3cc(-c4ccc(F)cc4F)ccc3NC(=O)[C@H]12 | i | -28%[174 µM] | u | -6%[70.6 µM]
O=C(NCCc1ccccc1)N1CCCC(c2noc(COc3ccccc3)n2)C1 (stereo unspecified) | u | u | u | -8%
CNC(=O)c1cc(C2CC2)nc2onc(C3CCN(C(=O)c4ccc(Cl)nc4)C3)c12 (stereo unspecified) | x | -31% | -19% | x
O=C(NCc1cccc(F)c1)C1CCCN1C(=O)c1cccc(-c2ccccn2)c1 (stereo unspecified) | x | -9% | -8% | x
CCOc1ccc(Cl)cc1CN(C)c1cc(C2CC(O)C2)nc(N)n1 (stereo unspecified) | i | 32µM* | 40µM* | u
CCOC(=O)C1CCN(C(=O)c2ccc3nc(-c4ccnc(Cl)c4)oc3c2)CC1 | x | 100µM* | 100µM* | x
CSc1ncc(CN2CCC(n3nccc3NC(=O)Cc3ccccc3)CC2)cn1 | i | -25% | -11% | 0%
O=C(c1ccc(Cl)nc1)N1CCCC(C(=O)N2CCC(N3CCOCC3=O)CC2)C1 (stereo unspecified) | x | -8% | -1% | x
Cc1ccccc1-c1[nH]nc2ncc(-c3ccnn3C)nc12 | i | u | -15%[230 µM] | 4%[70.6 µM]
COCc1nc2nc(-c3ccccc3)c(-c3ccc(N4CCN(C)CC4)nc3)cc2n1C | u | u | u | 14µM*
CNC(=O)c1cc(C)nc2onc(C3CCN(C(=O)c4ccccc4)CC3)c12 | x | -24% | -2% | x
COCCN1CCN(C[C@@H]2C=C(C)[C@H](Cc3nnc(-c4cccnc4)o3)C[C@H]2C(C)C)CC1 | i | u | u | -4%
OCc1ccc(CN2C[C@H](O)C[C@H]2c2nc(-c3ccc(F)cc3)no2)o1 | 45µM* | i | 1%[172 µM] | 5%[70.6 µM]
Cc1noc([C@@H]2CN(Cc3ccc(OC(C)C)cc3)C[C@H]2CO)n1 | i | -7% | u | -10%
COc1ccc(-c2cc3c(=O)n(CCNC(=O)c4cccc(OC)c4OC)ccn3n2)cc1 | 6.3µM* | u | 35µM* | -15%
SMILES | Luciferase inh | NIH3T3 tox | HEK293 tox | NPR1 antag
CN(C)c1ccc2nnc(-c3cc(C(=O)Nc4cccc(Cl)c4)ccn3)n2n1 | i | 7.9µM* | -28%[172 µM] | -17%[70.6 µM]
CCC(=O)N1CCN(c2nc3c(s2)CC(C(=O)Nc2ccc(F)cc2)CC3)CC1 (stereo unspecified) | i | 32µM* | 13µM* | u
Cc1cc(C)cc(-c2ccc(CN3CCCC(N[S+](=O)([O-])c4c(C)noc4C)C3)cc2)c1 (stereo unspecified) | x | 35µM* | 25µM* | x
Cc1ccncc1C(=O)N1CC(N(C)Cc2cccnc2)C1 | 35µM* | 5% | 1% | -2%
O=C(NCCc1ccccc1)c1nc2sccn2c1-c1ccncc1 | x | -23% | -8% | x
CNC(=O)c1cc(C)nc2onc(C3CCN([S+](C)(=O)[O-])C3)c12 (stereo unspecified) | x | -11%[138 µM] | -2%[172 µM] | x
Cc1ccccc1CNC(=O)C1CCN(C(=O)c2ncn3c2COC(c2ccccc2)C3)CC1 (stereo unspecified) | 16µM* | -7% | -4% | -11%
O=C(c1ccc(C(F)(F)F)cc1)N1CCc2nc(C3CC3)nc(-c3ccc(Cl)cc3)c2CC1 | i | u | 28µM* | 2%
OCc1ccc(CN2Cc3[nH]cnc3C[C@H]2c2nc(-c3ccc4ccccc4c3)no2)o1 | u | 79µM* | 79µM* | -21%[70.6 µM]
C[S+](=O)([O-])NC1CCCN(Cc2ccc(-c3cncnc3)cc2)C1 (stereo unspecified) | x | -27% | u | x
O=C(CCC1CCCC1)N1CC(c2nnc(-c3ccncc3)o2)C2(CCOCC2)C1 (stereo unspecified) | i | -39% | u | -9%
O=C(C1CC1)N1CCC2(CC1)CC(Cc1nc(-c3ccncc3)no1)CCO2 (stereo unspecified) | i | u | 45µM* | u
C=CCN1CCN(Cc2cccc(OCC(O)CN(C)C3CCCCC3)c2)CC1 (stereo unspecified) | i | -21% | u | 1%
O=C(Nc1cccc(Cl)c1)C1CCCCN1Cc1ccc(-c2cccs2)cc1 (stereo unspecified) | x | u | 28µM* | x
O=C(NC1CCCN(c2cc(-c3ccc(F)cc3)[nH]n2)C1)c1ccccc1Br (stereo unspecified) | i | u | u | -18%
CC(=O)N1CC2(CCCN(CC3CC3)C2)Cc2ccccc21 (stereo unspecified) | x | i | i | x
CC(C)C(=O)N1CCC2(CC1)OC(=O)N(Cc1ncccn1)C2(C)c1ccccc1 (stereo unspecified) | i | 89µM* | 0%[172 µM] | 0%[70.6 µM]
COc1ccccc1CN1CCCn2nc(C)c(-c3cccnc3N3CCOCC3)c21 | i | u | u | -16%[70.6 µM]
CC1(C)NC(=O)N(CCC(=O)N2CCCCC2c2noc(COCc3ccc(F)cc3)n2)C1=O (stereo unspecified) | x | -18% | -21% | x
COCCC(=O)N1CCC(N2C(=O)C(OCC3CC3)C23CCOCC3)CC1 (stereo unspecified) | i | i | i | 1%
COc1ccccc1N1CCN(C(=O)c2ccc3c(c2)C(O)CCCCCN3C)CC1 (stereo unspecified) | i | u | 45µM* | -18%
CNC(=O)N1CCC(Cc2nncn2C(C)C)C1 (stereo unspecified) | i | -10% | 3% | -7%
CC(=O)NC1(C)CCCN(Cc2cc(-c3ccccc3)cs2)C1 (stereo unspecified) | i | u | u | 4%[70.6 µM]
CC(C)NC(=O)c1cc(C(C)(C)C)c2cccn2n1 | x | -6%[138 µM] | -11%[172 µM] | x
O=C1Nc2ccc(-c3ccc(Cl)cc3)cc2C(=O)N2CCN(C(=O)c3cccnc3)C[C@H]12 | i | u | 45µM* | 2%
Cc1ccc(C(=O)N2CCCC(n3cc(-c4nc(-c5ccccc5)no4)nn3)C2)s1 (stereo unspecified) | u | u | u | 10µM*
CCN(CCn1cccn1)C(=O)c1ccc2nc(-c3ccc(F)cc3)cn2c1 | i | 1% | u | 1%
O=C(c1ccc2cc[nH]c2c1)N1CCC(N2CC(OCC3CC3)C23CCCCC3)CC1 (stereo unspecified) | i | u | 50µM* | 2%
